Records with an inconclusive call do not appear. Values without a mark were called inactive. Calls come from the whole dose curve.
Assay: qHTS for Inhibitors of Cell Surface uPA Generation: Wild-type Protective Antigen (WT-PrAg) Counterscreen for Cherry-picked Compounds; note: 0% is about no effect
Settings: cells, WT protective antigen toxicity counterscreen; series mostly up to 115 µM; activity (protection): at the top concentration

SMILES | activity (protection)
Cc1nn(C)c(C)c1S(=O)(=O)N1CCC(C(=O)NC2CCCCCC2)CC1 | -0.489%
COc1ccc(-n2nnnc2SCC(=O)Nc2nnc(C)s2)cc1 | -0.427%
NC(=O)CC(NC(=O)Cc1cccc2ccccc12)c1ccc(N2CCN(c3ccc(F)cc3)CC2)c([N+](=O)[O-])c1 (stereo not given) | -0.604%
COc1ccc([C@@H]2[C@@H]3C(=O)N(C(C)(C)C)C(=O)[C@@H]3[C@]3(C)C(=O)N(c4cccc(Cl)c4)C(=O)N23)cc1 | 2.55%
Cc1ccccc1-c1nnc(SCC(=O)NCC2CCCO2)o1 (stereo not given) | 0.534%
CCCCNc1nnc(SCC(=O)c2c(N)n(CCC)c(=O)[nH]c2=O)s1 | 10.7%
C[C@@H](C(=O)Nc1ccc2ccccc2c1)[C@@H]1C[C@@]1(C)[C@@H](NC(=O)c1cccnc1)c1ccccc1 | -2.34%
CCN(CC)CCCn1c2c(c(SCC(=O)Nc3cccc4ccccc34)nc1=O)CCC2 | -1.93%
O=C(Nc1ccc(S(=O)(=O)N2CCOCC2)cc1)c1cc(-c2ccccc2O)n[nH]1 | -0.407%
Cc1ccc(NS(=O)(=O)c2c(C)nc3sccn3c2=O)c(C)c1 | -0.69%
CCCCn1c(N)c(N(CCC(C)C)C(=O)c2sc3nc4n(c(=O)c3c2C)CCC4)c(=O)[nH]c1=O | 4.42%
CCCOc1ccc(CC2CCC(=O)NC2=O)cc1 (stereo not given) | -1.67%
CC1CCCN(C(=O)c2ccc(-c3ccccc3Cl)o2)C1 (stereo not given) | -2.52%
CC[C@]1(C(=O)OC)[C@H]2C(=O)N(C)C(=O)[C@H]2[C@H]2CN(C)C(=NC3CCCCC3)N21 | 1.39%
COc1ccccc1N1CCN(C(=O)CCC(=O)N2CCN(c3ccc(F)cc3)CC2)CC1 | -1.42%
COc1ccc(CN2CCNC(=O)C2CC(=O)NCC2CCOCC2)cc1C (stereo not given) | -0.406%
COc1ccc(-c2cc3nc(-c4ccccc4)cc(N4CCCC(O)C4)n3n2)cc1 (stereo not given) | 2.16%
O=C(CSc1ccc([N+](=O)[O-])cn1)Nc1nccs1 | -0.805%
COc1ccccc1-c1ccc(SCC(=O)NCCc2ccccc2)nn1 | -1.14%
CS(=O)(=O)N1CCC(C(=O)Nc2ccccc2)CC1 | 0.215%

SMILES | activity (protection)
COc1ccccc1N1CCN(C2CC(=O)N(c3ccccc3)C2=O)CC1 (stereo not given) | -1.25%
COc1ccc(CN2CCN(Cc3ccc(C(F)(F)F)cc3)CC2)cc1 | -1.82%
Cc1ccc(C2=NS(=O)(=O)N(C)C(C(=O)NC3CCCC3)=C2)cc1 | -0.662%
O=[N+]([O-])c1ccc(-c2cn3c(n2)SCC3)cc1 | -1.19%
Cn1c(C2CCCCC2)nc2cc(N)ccc21 | -1.75%
Cc1cccc(C)c1NC(=O)c1c(O)c2ccccc2[nH]c1=O | -2.65%
CC(C)N1CCc2c(sc(NC(=O)Cc3ccccc3)c2C(N)=O)C1 | -0.213%
O=C(NCCN1CCOCC1)c1ccccc1Cl | -1.14%
C=CCn1c(SCCN2C(=O)c3ccccc3C2=O)nc2scc(-c3ccc(F)cc3)c2c1=O | 4.05%
COc1ccc(OC)c(N2C(=O)CC(Cc3cc(C)cc(C)c3)C2=O)c1 (stereo not given) | -0.552%
COc1cc(CN2CCN(c3ncccn3)CC2)cc(OC)c1 | -0.252%
Cc1cnc(CNC(=O)CC2C(=O)NCCN2Cc2ccccc2C(F)(F)F)cn1 (stereo not given) | 0.0975%
Cn1c(=O)c(=O)n(C)c2cc(S(=O)(=O)CCC(=O)Nc3ccc(F)cc3)ccc21 | 0.666%
Brc1ccsc1/C=N/Nc1ccccc1 | 3.32%
CC(C)C[C@H]1CN([C@@H](CC(C)C)CN2CCCC2CN2C(=S)NC[C@@H]2Cc2ccc(O)cc2)C(=S)N1CC1CCCCC1 (stereo not given in full) | -0.649%
C/C(=N\NC(=S)NC(C)C)c1ccc(Cl)s1 | -1.3%
CCN1CCN(Cc2ccc(NC(=O)c3cc(NC(=O)c4cncc(-c5cccs5)c4)cc(OC)c3)cc2C(F)(F)F)CC1 | -0.909%
O=[N+]([O-])c1ccc(C[n+]2cccc(O)c2)cc1 | -1.12%
COc1ccc2nc(C)cc(Nc3ccccc3O)c2c1 | -2.51%
O=C(CCCC(=O)N(c1cccc(F)c1)C(C(=O)NC1CCCC1)c1ccc(O)cc1)Nc1ccccn1 (stereo not given) | -1.3%

Source: PubChem BioAssay AID720518 (National Center for Advancing Translational Sciences (NCATS), 2013)
